# Bioassay records (PubChem)
# NR2F2 inh – NR2F2 (human) inhibition, primary screen. P24468. HEK293T NGFI-A luciferase reporter, luminescence. inhibition, % at 8.6 µM. hit rate 0.7% among 370,000. AID 686940;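 active means inhibition above a per-plate cutoff, mean inhibition of test wells between control levels plus 3 SD, cut at about 38% in these data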;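 further: cells cotransfected with COUP-TFII expression vector driving the NGFI-A reporter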
# Target sequence (P24468 whole entry, looked up): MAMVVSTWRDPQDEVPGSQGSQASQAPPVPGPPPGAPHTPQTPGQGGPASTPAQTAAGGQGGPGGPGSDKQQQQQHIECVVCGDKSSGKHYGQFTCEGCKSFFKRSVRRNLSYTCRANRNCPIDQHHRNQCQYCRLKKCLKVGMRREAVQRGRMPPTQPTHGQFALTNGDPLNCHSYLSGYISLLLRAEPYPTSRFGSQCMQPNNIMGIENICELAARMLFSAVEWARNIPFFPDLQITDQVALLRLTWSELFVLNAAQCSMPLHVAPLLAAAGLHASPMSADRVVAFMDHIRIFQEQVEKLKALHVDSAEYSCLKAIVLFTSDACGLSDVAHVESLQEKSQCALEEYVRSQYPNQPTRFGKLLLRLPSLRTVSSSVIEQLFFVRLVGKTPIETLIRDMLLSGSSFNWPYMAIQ
# Gli-Sufu block – blocks Gli-Sufu signaling in a luciferase reporter. hit rate 0.74% among 340,000. inhibition, % at 5 µM. Sufu-KO-LIGHT fibroblasts, Gli luciferase reporter luminescence;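 active means inhibition above about 55%, limit read from the data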
# NR5A2 inv ag – inverse agonists of human LRH-1 (NR5A2); HEK293T StAR-luciferase reporter, LRH-1 transfected, 24 h; inhibition, % at 3.6 µM; hit rate 0.13% among 360,000; AID 602396;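 active means inhibition above the mean inhibition of all tested compounds plus 3 SD, cut at about 73% in these data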
# SRC2 inh – inhibits human steroid receptor coactivator 2 | HEK293 GAL4-SRC2 luciferase reporter, luminescence | inhibition, % at 9 µM | hit rate 0.17% among 370,000;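 active means inhibition above the mean inhibition of all tested compounds plus 3 SD, set per campaign, cut at about 52% in these data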
# SRC1 inh – human NCOA1 inhibition. HEK293 GAL4-SRC1 luciferase reporter, luminescence. hit rate 0.12% among 360,000. inhibition, % at 3.6 µM. Q15788;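 active means inhibition above the campaign mean plus 3 SD, with each screening campaign given its own cutoff, cut at about 60% in these data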
# NCOA3 inh – inhibits human SRC3 coactivator | Q9Y6Q9 | HEK293 GAL4-SRC3 luciferase reporter, luminescence | inhibition, % at 3.6 µM | hit rate 0.17% among 360,000 | AID 588352;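 active means inhibition above a per-campaign cutoff, the mean of all compounds plus 3 SD, cut at about 60% in these data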;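 further: higher means less SRC3-driven luciferase light from the GAL4 reporter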
# Hits are given with their value; - = inactive; . = not tested or not shown; ! = a repeat was not active. Compounds with a hit are over-represented: about 1.3% of the library has one in this group of screens.
SMILES,NR2F2 inh,Gli-Sufu block,NR5A2 inv ag,SRC2 inh,SRC1 inh,NCOA3 inh
Clc1ccc2nc(N3CCCCC3)[nH]c2c1,-,-,-,-,-,-
CN(C)[C@@H]1CCN(c2ccc3c(c2)O[C@H]2CCN(C2)S3(=O)=O)C1,-,.,.,-,.,.
CCCCCCCCNc1ncnc2[nH]ncc12,38.5,-,-,-,-,-
Cc1ccc(-n2ccn(CC(=O)NCCc3ccccc3)c(=O)c2=O)cc1C,-,-,-,-,-,-
O=C(NCc1ccco1)C1CCCN(S(=O)(=O)c2ccc([N+](=O)[O-])cc2)C1 (stereo unspecified),-,.,.,-,.,.
COc1nc(Nc2nc3ccccc3c(=O)[nH]2)nc2ccc(C)cc12,-,62.9,-,-,-,-
CCOCCCNC(=O)c1ccc2c(c1)ncn2-c1ccc(C)cc1C,-,-,-,-,-,-
CC1CCN(c2nc(-c3ccccc3O)nc3ccccc23)CC1,-,-,-,-,-,-
CC(C)(C)OC(=O)CNC(=O)c1nc[nH]c1C(=O)NCc1ccc(CNC(=O)OC(C)(C)C)cc1,-,-,-,-,-,-
Cc1oc2c(c1C(=O)c1ccccc1)C(=O)C(=O)c1ccccc1-2,-,-,-,62.5,-,-
COc1ccc(Cn2ccc3ccc(-c4ccc5ccn(C(=O)c6ccccc6C)c5c4)cc32)cc1,-,.,.,-,.,.
COC(=O)C12C=C3CC(c4ccc(C)s4)=C3C(=O)N1Cc1[nH]c3ccccc3c1C2 (stereo unspecified),-,.,.,-,.,.
O=c1c2ccccc2nc(/C=C/c2ccc([N+](=O)[O-])o2)n1CCCO,-,71.2,-,-,-,-
COc1cccc(-c2ncn(CCc3ccccc3OC)c2CC(C)C)c1,-,.,.,-,.,.
COc1cccc(/C=N/NC(=O)c2c(C)nc3ccc(Cl)cn23)c1O,-,83.5,89.7,-,-,77.9
O=C(CC(Nc1ccccc1)C(=O)O)c1ccccc1 (stereo unspecified),-,-,-,-,-,-
OCCCNc1ncnc2[nH]ncc12,-,-,-,-,-,-
Cc1ccc(C(=O)n2ccc3ccc(-c4ccc5ccn(Cc6ccccc6)c5c4)cc32)cc1,-,.,.,-,.,.
Clc1ccc(Cn2ncc3c(N4CCCCC4)ncnc32)cc1,-,-,-,-,-,-
O=S(=O)(Nc1cc(Sc2cccc3cccnc23)c(O)c2ccccc12)c1ccc(F)cc1,-,96.2,.,-,.,.
CC1(c2nnnn2Cc2ccccc2)CCSCC(=O)N1Cc1cccs1 (stereo unspecified),-,.,.,-,.,.
O=C(Nc1ccccc1)C1=C(c2ccccc2)S(=O)(=O)CCS1(=O)=O,-,-,-,54.4,-,-
CCCCN1CCS(=O)(=O)N(Cc2cn(Cc3ccccc3Br)nn2)C(C(=O)OC)C1 (stereo unspecified),-,.,.,-,.,.
Cc1ccc(NC(=O)Cn2cccc2C2=NC(c3ccccc3)CO2)cc1C (stereo unspecified),-,-,-,100.2,-,-
Cc1cc(/C=C2/SC(=S)N(c3cccc(C(F)(F)F)c3)C2=O)c(C)n1-c1cccnc1,.,70.9,-,.,-,-
SMILES,NR2F2 inh,Gli-Sufu block,NR5A2 inv ag,SRC2 inh,SRC1 inh,NCOA3 inh
CC(=O)NS(=O)(=O)c1ccc(NC(=O)c2cccc(S(=O)(=O)N3CCc4ccccc43)c2)cc1,-,-,-,-,-,-
CC(=O)N1CCN(c2ccc(Oc3ccc([N+](=O)[O-])c(C(F)(F)F)c3)cc2)CC1,.,67.3,-,.,-,-
S=c1[nH]nc(C2CCCCC2)n1/N=C/c1ccncc1,-,-,-,-,70.5,69.2
O=C(CSc1nnc(-c2ccc(Cl)cc2)n1-c1ccccc1)Nc1ccc(Oc2ccccc2)cc1,-,.,.,-,.,.
Cc1ccc(S(=O)(=O)Nc2cccc3ncccc23)s1,.,85.1,-,.,-,-
O=C(Nc1ccccc1C(=O)Nc1nnc(C(F)(F)F)s1)c1ccccc1,-,76.1,-,-,-,-
CC(C)CC(=NNC(=O)c1ccncc1)c1cc(Cl)ccc1O,-,-,-,-,-,71
O=C(Cc1ccccc1F)N1CCC(n2nnc3ncccc32)CC1,-,.,.,-,.,.
COc1cccc(N2C(=O)CC(NNC(=O)c3cccs3)C2=O)c1 (stereo unspecified),-,-,-,99.8,-,-
C=CCn1c(CCn2c3ccccc3c3ccccc32)n[nH]c1=S,-,-,-,-,-,-
COc1cc(/C=C2/NC(=O)N(Cc3ccccc3F)C2=O)ccc1Oc1ccc([N+](=O)[O-])cn1,-,-,-,-,-,-
C=CCn1cc(/C=C/c2cc[n+](C)cc2)c2ccccc21,49.5,66.4,-,-,-,-
Cn1nnnc1N=N/C(=N/Nc1ccccc1)c1ccccc1,-,-,-,-,76.3,81.3
COc1ccc(S[C@]2(C(=O)N(C)C)CC(=O)N(c3ccsc3)[C@@H]2c2ccc(OC)cc2)cc1,-,.,.,-,.,.
COc1ccccc1CCNC(=O)C(C)n1nc(C)c2c(C)n(-c3ccccc3)nc2c1=O (stereo unspecified),-,-,-,-,-,-
C[C@@H]1C=CCCO[C@]12C(=O)N(CC1CC1)c1cccc(Br)c12,-,.,.,-,.,.
CC1(C)CC(=O)C=C(C2CC2)C1=O,-,.,.,-,.,.
N#CC(c1cccc(Cl)c1)c1ccc2c(C(F)(F)F)cc(C(F)(F)F)nc2n1 (stereo unspecified),-,88.4,99.0,-,-,-
O=C(Nc1ccccc1C(F)(F)F)OCCCN1CCC2(CCC(c3ccccc3)CC2)C1=O (stereo unspecified),-,.,.,-,.,.
C/C(=N\NC(=O)c1cc(C)nc2ccccc12)c1ccccn1,-,89.9,-,-,-,-
CC(C)Cn1c(N)c(C(=O)COC(=O)C2CCCCC2)c(=O)n(C)c1=O,-,-,-,-,-,-
COc1ccc(C(CCOC(=O)Oc2ccccc2)c2cc(OC)cc(OC)c2)cc1 (stereo unspecified),-,.,.,-,.,.
CCN1C/C(=C/c2cccc([N+](=O)[O-])c2)C(=O)/C(=C/c2cccc([N+](=O)[O-])c2)C1,-,58.3,-,-,-,-
O=C1C=CC(=O)C(CNc2ccc(C(=O)OCc3ccccc3)cc2)=C1,-,-,-,67.0,-,-
CCCCCC(=O)Nc1cccc(C2=NOC3(C2)C[C@@H](C(N)=O)N(C(=O)Cc2ccc([N+](=O)[O-])cc2)C3)c1 (stereo partly specified),-,-,-,-,-,-
SMILES,NR2F2 inh,Gli-Sufu block,NR5A2 inv ag,SRC2 inh,SRC1 inh,NCOA3 inh
C=CCSc1nsc(NC(=O)Nc2ccc(F)cc2)n1,53.6,-,-,-,-,-
Cc1ccc(N(C(=O)CCl)C(C(=O)NC2CCCCC2)c2cccnc2)cc1C (stereo unspecified),-,93.4,.,62.9,.,.
C#Cc1ccc([C@@H]2C=C(C(=O)N3CCN(Cc4ccccc4)CC3)O[C@H](OCCCCO)C2)cc1,.,.,89.3,.,-,-
CC(=O)Oc1c(C)cc(Cl)cc1C(=O)Nc1ccc([N+](=O)[O-])cc1Cl,-,73.4,-,-,-,-
Oc1ccccc1N=N/C(=N/Nc1ccccc1O)c1ccccc1,-,-,-,-,-,-
CC(C)CCCCCCCCCCCCC(=O)NCC(=O)NC1C(O)C(O)C(Nc2ncnc3nc[nH]c23)OC1C(O)CO (stereo unspecified),.,84.8,98.8,.,95.3,93.4
O=C(C1=C(c2ccccc2)C(=O)c2ccccc2C1=O)c1ccccc1,-,-,-,56.7,-,82.1
